# Test results: PubChem BioAssay (EPA / NIEHS)
# A structure can be active in one record and inactive in another. Calls of active or inactive are those of the source. Rule for the calls, unless noted: active = hit-call score of the fitted dose curve at least 0.9, where 1 is the maximum; inconclusive = response in the unintended direction; inactive = score below 0.9.
# Target: Peroxisome proliferator-activated receptor gamma (Homo sapiens) (UniProt P37231)
# Test: OT_PPARg_PPARgSRC1_1440: Odyssey Thera (OT) 24-hour Protein-Complementation Assay for Peroxisome Proliferator-activated Receptor Gamma/ SRC-1 Co-activator (AID 2283388)
# Conditions: not given
# Procedure, shortened: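 HEK293T transiently transfected with PPARg/SRC-1 split-Venus YFP fusions 48 h before dosing, then treated 24 h at 37C. Fixed cells imaged; nuclear/cytoplasmic 488 nm fluorescence ratio, gain of signal versus DMSO.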
# Peroxisome proliferator-activated receptor gamma (Homo sapiens), sequence (P37231 whole entry, looked up): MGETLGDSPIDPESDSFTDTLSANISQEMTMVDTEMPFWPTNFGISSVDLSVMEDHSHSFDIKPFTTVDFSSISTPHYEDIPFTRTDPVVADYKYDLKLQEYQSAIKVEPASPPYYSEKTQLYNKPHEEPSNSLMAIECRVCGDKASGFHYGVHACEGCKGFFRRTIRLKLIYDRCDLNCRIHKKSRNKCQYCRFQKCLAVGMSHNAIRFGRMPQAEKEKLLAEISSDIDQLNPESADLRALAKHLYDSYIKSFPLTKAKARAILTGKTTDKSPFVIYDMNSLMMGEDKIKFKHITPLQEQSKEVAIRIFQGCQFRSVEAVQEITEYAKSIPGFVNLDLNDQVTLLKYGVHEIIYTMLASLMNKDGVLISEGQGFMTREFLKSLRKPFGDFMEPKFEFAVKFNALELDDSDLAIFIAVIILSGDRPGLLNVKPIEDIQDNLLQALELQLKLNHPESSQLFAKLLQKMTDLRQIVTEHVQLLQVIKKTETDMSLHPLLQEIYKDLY
SMILES,outcome,AC50
CCOP(=S)(OCC)SCSC(C)(C)C,inactive,
ClC1=C(Cl)[C@]2(Cl)[C@@H]3[C@@H]4C[C@@H]([C@H]5O[C@@H]45)[C@@H]3[C@@]1(Cl)C2(Cl)Cl,inactive,
CCCCCCOC(=O)c1ccccc1C(=O)OCCCCCC,inactive,
O=C(O)C(F)(F)C(F)(F)C(F)(F)C(F)(F)C(F)(F)C(F)(F)C(F)(F)C(F)(F)F,inactive,
CCOC(=O)C(O)(c1ccc(Cl)cc1)c1ccc(Cl)cc1,inactive,
CCNc1nc(NC(C)C)nc(SC)n1,inactive,
Cc1ccc(O)c(C)c1,inactive,
CCCN(CCC)N=O,inactive,
CCOCCOC(C)=O,inactive,
Cc1cc2c3c(c1)C(c1ccccc1)=N[C@@H](NC(=O)c1ccncc1)C(=O)N3CC2,inactive,37.4 µM (active)
Cc1cccc(C)c1N,inactive,
c1cc2ccc3cccc4ccc(c1)c2c34,inactive,
CC#Cc1cc(C)nc(Nc2ccccc2)n1,inactive,
CCC(=O)O[C@H]1CC[C@H]2[C@@H]3CCC4=CC(=O)CC[C@]4(C)[C@H]3CC[C@]12C,inactive,
ClC1=C(Cl)[C@]2(Cl)[C@@H]3[C@H]4C[C@H]([C@@H]5O[C@H]45)[C@@H]3[C@@]1(Cl)C2(Cl)Cl,inactive,
O=C(N[C@H]1CN2CCC1CC2)c1cc2ccoc2cn1,inactive,

SMILES,outcome,AC50
O=C(NC(=O)c1c(F)cccc1F)Nc1cc(Cl)c(OC(F)(F)C(F)F)c(Cl)c1,inactive,
Nc1ccc(-c2ccc(N)cc2)cc1,inactive,
Cc1cc(O)ccc1Cl,inactive,
Oc1ccc(Cl)cc1Cl,inactive,
C[C@]12CCC(=O)C=C1CC[C@@H]1[C@@H]2CC[C@]2(C)C(=O)CC[C@@H]12,inactive,
NS(=O)(=O)C(F)(F)C(F)(F)C(F)(F)C(F)(F)C(F)(F)C(F)(F)C(F)(F)C(F)(F)F,inactive,
Cc1ccccc1CO[C@@H]1C[C@@]2(C(C)C)CC[C@]1(C)O2,inactive,
N#Cc1ccc(N(CC(N)=O)CC(F)(F)F)cc1C(F)(F)F,inactive,
CCSC(=O)N(CC)C1CCCCC1,inactive,
Clc1ccc(C(c2ccccc2Cl)C(Cl)(Cl)Cl)cc1 (stereo unspecified),inactive,
Cc1cc(-c2ccc(N)c(C)c2)ccc1N,inactive,
C[C@]12CCC(=O)C=C1CC[C@@H]1[C@@H]2CC[C@@]2(C)[C@H]1CC[C@]2(C)O,inactive,
CCC(C)(CC)c1cc(NC(=O)c2c(OC)cccc2OC)on1,inactive,
O=S(=O)(O)C(F)(F)C(F)(F)C(F)(F)C(F)(F)F,inactive,
CC1=C2C[C@H]3[C@@H](CC=C4C[C@@H](O)CC[C@@]43C)[C@@H]2CC[C@]12O[C@@H]1C[C@H](C)CN[C@H]1[C@H]2C,inactive,

# Read-out: not listed separately
# Test: CEETOX_H295R_11DCORT: CeeTox H295R High-throughput Steroidogenesis Assay for 11-Deoxycortisol (11DCORT) (AID 2283432; active = hit-call score of the fitted dose curve at least 0.9, where 1 is the maximum; inactive = score below 0.9;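 for AC50: human adrenal H295R cells prestimulated with 10 µM forskolin for 48 h; 11-deoxycortisol secreted into the medium measured by LC-MS/MS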)
# Conditions: actives raise or lower the signal
# Procedure, shortened: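 Adrenal carcinoma line H295R, run per OECD 456 with minor changes, was forskolin-stimulated (10 uM, 48 h) before a 48 h chemical exposure at 0.1% DMSO. Secreted 11-deoxycortisol was quantified by HPLC-MS/MS.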
SMILES,outcome,AC50
C=CC(N)=O,inactive,
Cc1ccc(O)c(C)c1,inactive,
CCOCCOC(C)=O,inactive,
Cc1cccc(C)c1N,inactive,
c1cc2ccc3cccc4ccc(c1)c2c34,,26.5 µM (active)
CC#Cc1cc(C)nc(Nc2ccccc2)n1,inactive,
CCC(=O)O[C@H]1CC[C@H]2[C@@H]3CCC4=CC(=O)CC[C@]4(C)[C@H]3CC[C@]12C,,75.1 µM (active)
ClC1=C(Cl)[C@]2(Cl)[C@@H]3[C@H]4C[C@H]([C@@H]5O[C@H]45)[C@@H]3[C@@]1(Cl)C2(Cl)Cl,,7.42 µM (active)
O=C(NC(=O)c1c(F)cccc1F)Nc1cc(Cl)c(OC(F)(F)C(F)F)c(Cl)c1,inactive,
Nc1ccc(-c2ccc(N)cc2)cc1,,79.6 µM (active)
Cc1cc(O)ccc1Cl,inactive,
Oc1ccc(Cl)cc1Cl,inactive,
NS(=O)(=O)C(F)(F)C(F)(F)C(F)(F)C(F)(F)C(F)(F)C(F)(F)C(F)(F)C(F)(F)F,inactive,
CCSC(=O)N(CC)C1CCCCC1,inactive,
Clc1ccc(C(c2ccccc2Cl)C(Cl)(Cl)Cl)cc1 (stereo unspecified),inactive,
C[C@]12CCC(=O)C=C1CC[C@@H]1[C@@H]2CC[C@@]2(C)[C@H]1CC[C@]2(C)O,,11 µM (active)
CC1=C2C[C@H]3[C@@H](CC=C4C[C@@H](O)CC[C@@]43C)[C@@H]2CC[C@]12O[C@@H]1C[C@H](C)CN[C@H]1[C@H]2C,inactive,

# Read-out: not listed separately
# Test: CEETOX_H295R_OHPREG: CeeTox H295R High-throughput Steroidogenesis Assay for OH-Pregnenolone (OHPREG) (AID 2283434; active = hit-call score of the fitted dose curve at least 0.9, where 1 is the maximum; inactive = score below 0.9)
# Conditions: actives raise or lower the signal
# Procedure, shortened: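 H295R cells pre-stimulated 48 h with 10 uM forskolin, then exposed 48 h to chemical in 0.1% DMSO. 17alpha-hydroxypregnenolone in medium quantified by MTBE extraction and HPLC-MS/MS; bidirectional fit versus DMSO, viability checked by MTT.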
SMILES,AC50,outcome
CCOP(=S)(OCC)SCSC(C)(C)C,37 µM (active),
CCNc1nc(NC(C)C)nc(SC)n1,,inactive
Cc1ccc(O)c(C)c1,,inactive
CCOCCOC(C)=O,,inactive
Cc1cc2c3c(c1)C(c1ccccc1)=N[C@@H](NC(=O)c1ccncc1)C(=O)N3CC2,25.4 µM (active),
Cc1cccc(C)c1N,,inactive
c1cc2ccc3cccc4ccc(c1)c2c34,15.8 µM (active),
CC#Cc1cc(C)nc(Nc2ccccc2)n1,,inactive
CCC(=O)O[C@H]1CC[C@H]2[C@@H]3CCC4=CC(=O)CC[C@]4(C)[C@H]3CC[C@]12C,34.1 µM (active),
ClC1=C(Cl)[C@]2(Cl)[C@@H]3[C@H]4C[C@H]([C@@H]5O[C@H]45)[C@@H]3[C@@]1(Cl)C2(Cl)Cl,1.48 µM (active),
O=C(NC(=O)c1c(F)cccc1F)Nc1cc(Cl)c(OC(F)(F)C(F)F)c(Cl)c1,,inactive
Nc1ccc(-c2ccc(N)cc2)cc1,14.3 µM (active),
Cc1cc(O)ccc1Cl,,inactive
Oc1ccc(Cl)cc1Cl,,inactive
C[C@]12CCC(=O)C=C1CC[C@@H]1[C@@H]2CC[C@]2(C)C(=O)CC[C@@H]12,8.12 µM (active),
NS(=O)(=O)C(F)(F)C(F)(F)C(F)(F)C(F)(F)C(F)(F)C(F)(F)C(F)(F)C(F)(F)F,,inactive
Cc1ccccc1CO[C@@H]1C[C@@]2(C(C)C)CC[C@]1(C)O2,50 µM (active),
N#Cc1ccc(N(CC(N)=O)CC(F)(F)F)cc1C(F)(F)F,,inactive
Clc1ccc(C(c2ccccc2Cl)C(Cl)(Cl)Cl)cc1 (stereo unspecified),,inactive
Cc1cc(-c2ccc(N)c(C)c2)ccc1N,,inactive
C[C@]12CCC(=O)C=C1CC[C@@H]1[C@@H]2CC[C@@]2(C)[C@H]1CC[C@]2(C)O,5.59 µM (active),
CCC(C)(CC)c1cc(NC(=O)c2c(OC)cccc2OC)on1,,inactive
